Screening data as filed in PubChem.
Hits are enriched below; roughly 13% of the tested compounds scored in any of these assays.
Sfp inh = qHTS Assay for Inhibitors of Bacillus subtilis Sfp phosphopantetheinyl transferase (PPTase); Biochemical Sfp PPTase activity, qHTS; 4'-phosphopantetheinyl transferase ffp (Bacillus subtilis), Q9F4F7; AID 1490, 2009; 310,000 tested, 3.5% active; Potency, µM, without a hit: largest response in the series, negative = inhibition, most hits filed as inhibitors;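 further: the enzyme is Sfp with the accession as filed and its product quenches rhodamine fluorescence; potency means the concentration at half of the fitted maximal effect; 0% = enzyme reaction without inhibitor and -100% = no enzyme wells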
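Fluorescence-quenching assay: 15 nM Sfp-PPTase preincubated 15 min at room temperature with compound, then 5 uM rhodamine-CoA and 12.5 uM BHQ-2-labelled YbbR peptide added. Fluorescence (ex 525/em 598 nm) read at start and after 30 min; difference gives rate.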
LMNA splice mod = qHTS Assay for Modulators of Lamin A Splicing | HeLa LMNA splicing GFP/RFP minigene ratio, 48 h | Potency, µM (series often up to 46.1 µM), for the others: at the highest dose ratio change, negative = inhibition, most hits filed as inhibitors | 200,000 tested, 0.01% active | AID 1487, 2009; active means well fitted inhibition curve with a large enough effect in the signal ratio, with a control signal flat, not every such curve was filed as active; inconclusive means small, poorly fitted or top-dose-only effect, or effect the other way, or a change in a side signal; the % refers to the signal ratio; further: potency means the concentration at half of the fitted maximal effect; on the % scale 0 is the no-effect control and ±100 the full control effect
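Read-out is the ratio of GFP to DsRed2 object intensity, acquired by 488 nm laser-scanning cytometry on HeLa lamin A-EGFP minigene reporter cells. Compound incubation 48 hrs at 37 °C in Opti-MEM with 2% FBS; DMSO 0.5% final.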
miR-21 act = qHTS Assay for Modulators of miRNAs and/orActivators of miR-21; 340,000 tested, under 10 active; AID 2288, 2010; HeLa miR-21 FLuc reporter, luciferase, 48 h; Potency, µM (top dose mostly 38.3 µM), inactives show at the highest dose activity change, positive = activation, actives largely listed as activators;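 further: % of control where 0% means no effect; miR-21 action dims this reporter so a rising signal means less miR-21 action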
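HeLa miR-21-FLuc reporter line, endogenous miR-21; 2000 cells/well in DMEM/10% FBS; compound titration up to ~40uM final, 48 h, 37 degree Celsius; luciferase detection reagent, 15 min lysis, CCD luminescence.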
G9a inh = qHTS Assay for Inhibitors of Histone Lysine Methyltransferase G9a; Histone-lysine N-methyltransferase EHMT2 (Homo sapiens), Q96KQ7; 350,000 tested, 8.8% active; G9a H3K9 monomethylation, AlphaScreen, 2 h; AID 504332, 2011; Potency, µM (top dose mostly 102 µM), without a hit: top-dose activity, negative = inhibition, actives largely listed as inhibitors; further: potency means the concentration at half of the fitted maximal effect; on the % scale 0 is the no-effect control and ±100 the full control effect; nearly all actives have a fitted effect of over 75% in size
Target sequence (Q96KQ7 913-1193 limits assumed): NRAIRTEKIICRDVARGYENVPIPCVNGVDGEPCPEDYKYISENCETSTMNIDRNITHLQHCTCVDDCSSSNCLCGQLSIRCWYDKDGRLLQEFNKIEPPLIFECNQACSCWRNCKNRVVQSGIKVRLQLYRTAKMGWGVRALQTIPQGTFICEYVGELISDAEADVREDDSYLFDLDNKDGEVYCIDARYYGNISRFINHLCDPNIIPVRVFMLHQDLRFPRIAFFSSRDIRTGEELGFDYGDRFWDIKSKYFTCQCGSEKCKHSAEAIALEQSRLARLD
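Quantitative HTS format: methyltransferase activity on a biotin-tagged H3K9 peptide is measured by AlphaScreen, using a rabbit anti-monomethyl-H3K9 antibody with streptavidin donor and anti-IgG acceptor beads. Final levels are 20 nM enzyme, 500 nM peptide, 20 uM SAM; 2 h RT.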
ALDH1A1 inh = qHTS Assay for Inhibitors of Aldehyde Dehydrogenase 1 (ALDH1A1); Purified ALDH1A1, NADH fluorescence, propionaldehyde substrate; Aldehyde dehydrogenase 1A1 (Homo sapiens), P00352; Potency, µM (doses to about 75.3 µM), inactives show top-dose activity, negative = inhibition, most hits filed as inhibitors; 220,000 tested, 7.3% active; active means well fitted inhibition curve with a large enough effect, not every such curve was filed as active; inconclusive means small, poorly fitted or top-dose-only effect, or another doubt; inactive means no such curve, though single readings can be large or run the other way;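 further: potency means the concentration at half of the fitted maximal effect; plate controls were no enzyme wells and a reference inhibitor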
Target sequence (P00352 whole entry, looked up): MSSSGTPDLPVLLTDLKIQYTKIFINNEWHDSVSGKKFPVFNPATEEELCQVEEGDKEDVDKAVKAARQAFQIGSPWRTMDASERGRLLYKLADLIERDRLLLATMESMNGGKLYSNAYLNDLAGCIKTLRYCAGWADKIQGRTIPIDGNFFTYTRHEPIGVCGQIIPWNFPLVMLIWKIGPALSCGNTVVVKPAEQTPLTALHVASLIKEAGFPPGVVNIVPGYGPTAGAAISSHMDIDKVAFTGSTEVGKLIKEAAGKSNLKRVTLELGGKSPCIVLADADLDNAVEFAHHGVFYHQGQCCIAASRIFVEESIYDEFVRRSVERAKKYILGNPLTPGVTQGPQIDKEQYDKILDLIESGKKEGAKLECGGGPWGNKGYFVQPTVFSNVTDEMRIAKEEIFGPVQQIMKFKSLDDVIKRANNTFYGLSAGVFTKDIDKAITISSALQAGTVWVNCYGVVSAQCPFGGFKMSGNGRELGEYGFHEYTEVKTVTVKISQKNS
KDM4E inh = qHTS Assay for Inhibitors of Human Jumonji Domain Containing 2E (JMJD2E). Lysine-specific demethylase 4E (Homo sapiens), B2RXH2. 230,000 tested, 1.6% active. JMJD2E catalytic domain, FDH-coupled NADH fluorescence (FDH is formaldehyde dehydrogenase). AID 2147, 2009. Potency, µM (highest dose often 57.1 µM), inactives show top-dose activity change, negative = inhibition, usual class: inhibitors; active means well fitted inhibition curve with a large enough effect, not every such curve was filed as active; inconclusive means small, poorly fitted or top-dose-only effect, or another doubt; inactive means no such curve, though single readings can be large or run the other way;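 further: potency means the concentration at half of the fitted maximal effect; 0% = wells with enzyme and -100% = buffer wells without enzyme; nearly all actives have a fitted effect of over 50% in size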
* marks the source's active call; other numbers are inactive results; u = inconclusive; x = no result shown; ! = not confirmed by another sample; [ ] = remark or other dose. Unless noted, the call rests on the fitted dose curve; in most records, active means well fitted curve in the direction sought with a large enough effect; inconclusive means small, poorly fitted or top-dose-only effect, or another doubt; inactive means no such curve, though single readings can be large; an effect the other way counts as inactive or inconclusive.

SMILES	Sfp inh	LMNA splice mod	miR-21 act	G9a inh	ALDH1A1 inh	KDM4E inh
CCOC(=O)N1CCN(C/C(C)=C/c2ccccc2)CC1	-20%	13%	-26%	20µM*	-6%	u
CC(C)CN(Cc1cc(=O)oc2cc3c(cc12)CCCC3)CC(C)C	-1%	x	-12%	11%	x	2%
CCCOC(=O)CCCN1C(=O)/C(=C2\SC(=S)N(CCCC(=O)OCCC)C2=O)SC1=S	-8%	x	0%	1.1µM*	x	3%
CC(=O)c1ccc(NC(=O)CSc2nc(-c3ccccc3C)nc3c2c(=O)n(C)c(=O)n3C)cc1	x	14%[46 µM]	9%	u	x	x
CCc1ccc(CNC(=O)C2CCCN(c3nn4cc(-c5ccc(F)cc5)nc4s3)C2)cc1 (stereo unspecified)	x	u	-7%	-26%[59 µM]	x	x
COc1ccc(-c2csc(NCc3ccco3)n2)cc1	-10%	u	-33%	40µM*	u	-8%
O=C1CC(c2ccc3c(c2)OCO3)c2cc(O)ccc2O1 (stereo unspecified)	89µM*	x	x	10µM*	u	x
O=C(Nc1ccc(F)cc1)C(c1ccccc1)N1CCN(S(=O)(=O)c2c(F)cccc2F)CC1 (stereo unspecified)	-4%	u	-4%	21%[59 µM]	7.9µM*	3%
Cc1noc(C)c1C(=O)OCC(=O)NCc1ccccc1	x	x	x	-2%	x	x
Cc1cc(C)c(OCC(O)CN2CCN(C(=O)c3ccccc3)CC2)c(C)c1 (stereo unspecified)	-18%	x	-2%	20µM*	x	x
COc1ccccc1NC(=O)c1ccc(CN2C(=O)C(C)=C(c3ccc(C)c(C)c3)S2(=O)=O)cc1	x	-3%[46 µM]	0%	10%[59 µM]	x	x
Cc1cccc2sc(N(CCCN(C)C)C(=O)c3ccc(S(=O)(=O)N4CCc5ccccc5C4)cc3)nc12	3%	x	-7%	x	x	x
Cc1cccc(N(C)C(=O)CN(C)S(=O)(=O)c2ccc3[nH]c4c(c3c2)CCCC4)c1	x	u	7%	11µM*	x	x
N#Cc1nc(Cc2cccc3ccccc23)oc1N1CCOCC1	9%	-1%	-22%	-25%[59 µM]	-9%	-4%
c1coc(CNc2nc3ccccc3s2)c1	-1%	x	-46%	17%[2.33 µM]	x	x
CC(C)(CNc1ccc(C(F)(F)F)cc1[N+](=O)[O-])N1CCOCC1	-4%	x	-2%	71µM*	x	x
O=C(O)CN1C(=O)/C(=C2\SC(=S)N(C(Cc3ccccc3)C(=O)O)C2=O)c2ccccc21 (stereo unspecified)	7%	x	-1%	50µM*	x	x
C/C=C\C1=C(CO)C(=O)[C@@H]2OC2C1=O (stereo partly specified)	3.2µM*	x	x	x	0.71µM*	x
CNS(=O)(=O)c1cccc(C(=O)OC2CCCCC2=O)c1 (stereo unspecified)	9%	10%	0%	13µM*	u	6%
CCN(CC)c1ccc(/C=N/NC(=O)Nc2ccccc2)cc1	-8%	u	-64%	10µM*	u	u
CC(C)C1Oc2cc3oc(=O)ccc3cc2C1=O (stereo unspecified)	10%	-13%[46 µM]	-7%	79µM*	u	u
Cc1cc(C)cc(C(=O)OCC(=O)N2CCCCCC2)c1	x	x	x	5%[59 µM]	x	x
CC1CCCCN1S(=O)(=O)c1cc2c(=O)nc3ccccn3c2cc1Cl (stereo unspecified)	x	-3%[46 µM]	-3%	2%[59 µM]	x	x
Nc1cccc(C(=O)Nc2cccc3ncccc23)c1	5%	x	-5%	x	x	x
CN1CCc2nc(SCC(=O)Nc3ccc(F)cc3)c(C#N)cc2C1	-20%	u	-6%	6.3µM*	u	u
SMILES	Sfp inh	LMNA splice mod	miR-21 act	G9a inh	ALDH1A1 inh	KDM4E inh
CCC(=O)c1c[nH]c(C(=O)NCc2cccnc2)c1	13%	x	5%	2%	-2%	-3%
Cc1ccc(NC(=O)c2cc(C)nc3c2c(C)nn3-c2cccc(Cl)c2C)c(C)c1	x	-1%[46 µM]	0%	1%[59 µM]	x	x
O=C(Nc1cccc(C(=O)N2CCN(c3ccc(Cl)cc3)CC2)c1)c1nsc2ccccc12	x	-9%[46 µM]	-7%	-28%[59 µM]	x	x
Clc1ccc(-c2nnc3sc(-c4ccccn4)nn23)cc1	11%	2%	-7%	-7%[2.33 µM]	14%	2%
O=C1NCN(c2ccccc2)C12CCN(CCCC(c1ccc(F)cc1)c1ccc(F)cc1)CC2	79µM*!	u	15%	10µM*	-3%	-1%
Cc1cccc(Cc2c(C)nc3nc(SCc4ccccc4C)nn3c2C)c1	x	-4%[46 µM]	15%	25%[59 µM]	x	x
O=C(CSc1ccc2c(c1)OCCO2)NCc1ccco1	35µM*	9%	-3%	50µM*	14µM*	1%
COc1ccc(C(=O)CN2C(=O)c3ccccc3S2(=O)=O)cc1Br	13%	x	0%	50µM*	x	x
O=C1/C(=C/c2ccncc2)SC(=S)N1Cc1ccccc1	u	x	26%	x	x	-26%
COC(=O)C1CCN(C(=O)CSc2nc3ccc(OC)cc3[nH]2)CC1	11%	20%[46 µM]	-1%	50µM*	4%	-9%
COc1cccc(/C=N/Nc2nn3cnnc3c3ccccc23)c1	56µM*	u	-1%	-30%	u	u
OC(CNCC1COc2ccccc2O1)COCc1cccs1 (stereo unspecified)	-24%	-11%	-7%	8.9µM*	-9%	-7%
Cc1cc(C)c2c(=O)[nH]c(SCC(=O)Nc3cccc(S(=O)(=O)N(C)C)c3)nc2n1	x	x	x	19%[2.33 µM]	x	x
O=C(NCCN1C(=O)C2C3C=CC(C3)C2C1=O)Nc1ccc(Br)cc1 (stereo unspecified)	-12%	-3%	-40%	-4%	11µM*	-4%
COc1cccc(C(=O)N2CCN(C(=O)Cc3ccccc3)CC2)c1	19%	6%[46 µM]	-1%	12%	-5%	3%
O=C(CCSCc1cnn(-c2ccccc2)c1-n1cccc1)NCc1ccccc1Cl	x	x	0%	u	x	x
CCc1nc(SCC(=O)c2cccs2)c2oc3ccccc3c2n1	35µM*	13%	-26%	31%[59 µM]	2%	-4%
Cc1cc(C)cc(OCC(=O)Nc2nc(-c3ccccn3)cs2)c1	x	x	x	22µM*	x	x
CCOCC(=O)Nc1cccc(Br)c1	-10%	-13%	-4%	21%[12.7 µM]	20µM*	-2%
CC(NC(=O)c1nn(C)c(=O)c2ccccc12)c1ccccc1 (stereo unspecified)	18%	-8%	-7%	6%[59 µM]	16µM*	3%
CC(NC(=O)Cn1nc(C(=O)O)c2ccccc2c1=O)c1ccccc1 (stereo unspecified)	10%	-10%	-4%	u	5%	-8%
CC[C@@H]1OC(=O)[C@@H](C)[C@H](O[C@H]2C[C@@](C)(OC)[C@@H](O)[C@H](C)O2)C(C)[C@H](O[C@H]2O[C@@H](C)C[C@@H](N(C)C)[C@@H]2O)[C@@](C)(O)C[C@H](C)C(=O)[C@@H](C)[C@H](O)[C@@]1(C)O (stereo partly specified)	7%	x	x	x	-5%	2%
